The list shows a part of the results. How many sequences the whole screen found active is unknown.
Target: furin, P09958
Experiment: furin cleavage Z-score vs untreated control; higher = more cleavage, active = 3.5 or more, inactive = 1 or less, 8 variable residues between constant flanks
Method in brief: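 The cleavage Z-score is the log read count relative to furin-free reactions, lowess-adjusted and scaled by median absolute deviation. Counts came from sequencing DNA released from bead-bound 8-mer peptide–cDNA fusions after digestion with purified furin for 7.5, 15 or 30 min.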
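Further: purified furin at 1:10 enzyme:substrate in 50 mM HEPES pH 7.5.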

Chain of furin, P09958 (P09958 whole entry): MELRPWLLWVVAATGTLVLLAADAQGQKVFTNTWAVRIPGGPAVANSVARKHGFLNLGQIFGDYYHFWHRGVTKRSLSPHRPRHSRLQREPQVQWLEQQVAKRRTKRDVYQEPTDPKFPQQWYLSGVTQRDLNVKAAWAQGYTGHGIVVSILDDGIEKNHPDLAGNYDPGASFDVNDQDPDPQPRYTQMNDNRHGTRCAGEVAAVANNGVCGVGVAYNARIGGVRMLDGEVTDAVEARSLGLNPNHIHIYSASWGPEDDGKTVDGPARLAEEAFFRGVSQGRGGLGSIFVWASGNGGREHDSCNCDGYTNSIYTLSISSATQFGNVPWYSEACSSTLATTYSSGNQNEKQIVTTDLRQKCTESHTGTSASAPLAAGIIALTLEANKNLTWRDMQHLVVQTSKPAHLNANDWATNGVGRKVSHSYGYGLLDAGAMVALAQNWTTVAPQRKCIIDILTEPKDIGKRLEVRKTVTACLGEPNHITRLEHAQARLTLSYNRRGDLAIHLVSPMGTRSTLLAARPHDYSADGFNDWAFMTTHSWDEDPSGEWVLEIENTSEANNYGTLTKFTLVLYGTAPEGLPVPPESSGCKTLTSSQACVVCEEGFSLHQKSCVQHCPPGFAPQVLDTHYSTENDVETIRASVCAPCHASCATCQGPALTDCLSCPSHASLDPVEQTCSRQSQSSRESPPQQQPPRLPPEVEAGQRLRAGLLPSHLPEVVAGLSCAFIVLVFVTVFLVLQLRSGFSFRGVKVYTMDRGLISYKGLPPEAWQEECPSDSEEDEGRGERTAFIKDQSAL

Sequence | furin cleavage Z-score (7.5 min) | furin cleavage Z-score (15 min) | furin cleavage Z-score (30 min)
CAIYGACYSIAGNASASA [HC1594] | 0.0718 (inactive) | 0.563 (inactive) | -0.201 (inactive)
CARGLLGCIIAGNASASA [HC679] | -0.71 (inactive) | -0.595 (inactive) | -1.08 (inactive)
CAVHSRASRDAGNASASA [FS-205] | 6.86 (active) | 6.96 (active) | 4.81 (active)
CARLARASRDAGNASASA [FS-1606] | 6.41 (active) | 5.81 (active) | 5.23 (active)
CAEVPCHNPSAGNASASA [HC2381] | -0.125 (inactive) | 0.398 (inactive) | -1.22 (inactive)
CASGYRGRRSAGNASASA [FS-1279] | 10.4 (active) | 9.6 (active) | 8.02 (active)
CAYLNRGRRSAGNASASA [FS-1504] | 8.94 (active) | 11.8 (active) | 8.66 (active)
CASLARGRRSAGNASASA [FS-295] | 9.48 (active) | 9.53 (active) | 7.6 (active)
CALPEAGRRSAGNASASA [FS-1462] | -0.222 (inactive) | -0.673 (inactive) | -1.48 (inactive)
CASPARLARRAGNASASA [FS-869] | 0.549 (inactive) | 3.9 (active) | 4.41 (active)
CALVSRVTRSAGNASASA [FS-363] | 13 (active) | 12.8 (active) | 10.3 (active)
CAYYHRHTRSAGNASASA [FS-577] | 0.662 (inactive) | 0.71 (inactive) | 1.07
CASPERHTRSAGNASASA [FS-1414] | 9.58 (active) | 9.61 (active) | 8.51 (active)
CAIPRRHTRSAGNASASA [FS-1015] | 4.95 (active) | 4.88 (active) | 4.46 (active)
CACYIKARAAAGNASASA [HC1518] | -1.15 (inactive) | -2.21 (inactive) | -1.87 (inactive)
CALETTMRSPAGNASASA [HC761] | -0.168 (inactive) | -1 (inactive) | -1.96 (inactive)
CACDECHSTDAGNASASA [HC818] | 0.0668 (inactive) | -0.316 (inactive) | -1.36 (inactive)
CAVVCCSMSSAGNASASA [HC2097] | -1.16 (inactive) | -0.774 (inactive) | -1.81 (inactive)
CASLDPTFTIAGNASASA [HC893] | -1.06 (inactive) | -1.75 (inactive) | -1.02 (inactive)
CASPARETRSAGNASASA [FS-627] | 5.25 (active) | 8.43 (active) | 6.33 (active)
CAQLRRTTRSAGNASASA [FS-285] | 7.33 (active) | 6.26 (active) | 6.25 (active)
CASPLRQNRSAGNASASA [FS-299] | 0.752 (inactive) | 0.557 (inactive) | 0.444 (inactive)
CAMDARTDRSAGNASASA [FS-1375] | 1.8 | -1.12 (inactive) | 0.78 (inactive)
CAEYVTSTWVAGNASASA [HC2169] | 0.357 (inactive) | 0.186 (inactive) | -1.53 (inactive)
CAAGAAIGSVAGNASASA [HC1078] | -1.21 (inactive) | 0.457 (inactive) | -0.822 (inactive)

Sequence | furin cleavage Z-score (7.5 min) | furin cleavage Z-score (15 min) | furin cleavage Z-score (30 min)
CAEVVTSHWVAGNASASA [HC2215] | -1.58 (inactive) | -0.204 (inactive) | 0.171 (inactive)
CAAAGRRLARAGNASASA [HC1253] | 4.08 (active) | 4.81 (active) | 4.86 (active)
CADPTTPLARAGNASASA [HC1564] | -0.242 (inactive) | -3 (inactive) | -1.34 (inactive)
CAVRARLLARAGNASASA [HC1624] | -2.8 (inactive) | -0.431 (inactive) | -0.318 (inactive)
CAVDCCSMSYAGNASASA [HC2011] | 0.752 (inactive) | -0.617 (inactive) | 0.379 (inactive)
CAMHIRRKRIAGNASASA [FS-1235] | 8.17 (active) | 9.27 (active) | 7.92 (active)
CAFKNRSCRIAGNASASA [FS-768] | -0.201 (inactive) | 0.864 (inactive) | 0.865 (inactive)
CAARIRVKRYAGNASASA [FS-8] | 8.19 (active) | 7 (active) | 8.58 (active)
CALAERRVRIAGNASASA [FS-265] | 0.222 (inactive) | 0.166 (inactive) | -2.18 (inactive)
CARCRRNKRIAGNASASA [FS-1649] | 4.5 (active) | 6.14 (active) | 4.22 (active)
CALILRSKRYAGNASASA [FS-1024] | 9.69 (active) | 10.5 (active) | 10.3 (active)
CADFDSVIDCAGNASASA [HC884] | -0.725 (inactive) | -1.64 (inactive) | -0.179 (inactive)
CAEVYCHRPSAGNASASA [HC2349] | -0.918 (inactive) | 0.00682 (inactive) | -0.904 (inactive)
CAAEECSQHLAGNASASA [HC1663] | 0.467 (inactive) | 0.000249 (inactive) | 1.4
CAAICRRKRYAGNASASA [FS-396] | 11.5 (active) | 13.2 (active) | 11.3 (active)
CAFHIRRKRYAGNASASA [FU9] | 11 (active) | 12.5 (active) | 11.3 (active)
CASRGENCGYAGNASASA [HC1505] | 1.28 | -1.03 (inactive) | -0.54 (inactive)
CAFHIRRKRYAGNASASA [FS-651] | 11.7 (active) | 12.5 (active) | 10.9 (active)
CAAICGKYLFAGNASASA [HC1630] | 1.25 | -1.22 (inactive) | -0.719 (inactive)
CANHVSPTHYAGNASASA [HC1124] | -0.962 (inactive) | 0.0646 (inactive) | -0.575 (inactive)
CASRHRVTRYAGNASASA [FS-1489] | 9.37 (active) | 11.3 (active) | 10.7 (active)
CANFISGIQYAGNASASA [HC1044] | -0.934 (inactive) | -0.739 (inactive) | -0.721 (inactive)
CAANVRRKRYAGNASASA [FS-643] | 12.5 (active) | 13.8 (active) | 11.3 (active)
CALTHPVTKYAGNASASA [HC979] | -1.06 (inactive) | 1.08 | 1.75

From the supplement of paper PMC3545927
